In the library only some 3.4% were active in any assay of this set; here they are far more common.
HGIII-sPLA2 inh = Blocks human group III sPLA2 activity | Q9NZ20 | QFRET BODIPY PC-A2 liposome hydrolysis, fluorescence | inhibition, % at 12.2 µM | 0.56% of 370,000 active | AID 743126;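 active means inhibition above mean plus 3 SD of compounds lying within the high and low control bounds, cut at about 19% in these data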;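 further: 0% = median of test compound wells and 100% = no enzyme DMSO wells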
PLC-beta3 inh = blocks human PLC-beta3 enzyme activity | Purified PLC-beta3, fluorogenic substrate, fluorescence | inhibition, % at 12.2 µM | 0.18% of 370,000 active | AID 720704; in the data active means inhibition above about 11%;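 further: 0% = median of compound wells on plate and 100% = full blocker control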
ADAM10 inh = inhibits human ADAM10; recombinant ADAM10, EDANS/DABCYL FRET peptide cleavage, 3 h; O14672; 0.62% of 370,000 active; inhibition, % at 7 µM; AID 720582;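 active means inhibition above a per-campaign cutoff equal to the mean of compounds falling between control-based bounds plus 3 SD, cut at about 20% in these data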;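 further: 0% = DMSO wells while the 100% control is not disclosed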
KLK7 zymogen act = activators of human kallikrein-7 zymogen. P49862. purified proKLK7, EDANS-DABCYL substrate fluorescence; 100% is mature enzyme control, 0% vehicle. activation, % at 7 µM. 0.9% of 370,000 active;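 active means activation above the mean of all tested compounds plus 3 SD, computed per campaign excluding outliers beyond control limits, cut at about 13% in these data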
ADAM17 inh = inhibitors of human ADAM17; recombinant ADAM17, EDANS/DABCYL FRET peptide cleavage; inhibition, % at 6.95 µM; 0.83% of 370,000 active; AID 720648;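 active means inhibition above the mean of compounds lying between control limits plus 3 SD, set per campaign, cut at about 8.5% in these data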;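 further: 0% = DMSO-only wells as the low control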
PLCg1 inh = PLC-gamma1 (human) inhibition, primary screen; AID 720700; 0.84% of 370,000 active; inhibition, % at 12.2 µM; purified PLC-gamma1, fluorogenic substrate, fluorescence; in the data active means inhibition above about 9.5%
ADAM10 counter = inhibits human ADAM10 in ADAM17 exosite counter-screen. shares compounds with ADAM17 inh. recombinant ADAM10, EDANS/DABCYL FRET peptide cleavage, 3 h. inhibition, % at 6.95 µM. 47% of 2,900 active;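 active means mean inhibition over the triplicate runs exceeds the activity threshold set in the earlier primary screen, cut at about 20% in these data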;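 further: 0% = DMSO wells and 100% = marimastat wells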
ADAM17 confirm = human ADAM17 inhibition, confirmation. recombinant ADAM17, EDANS/DABCYL QFRET peptide cleavage. shares compounds with ADAM17 inh. 65% of 2,900 active. inhibition, % at 6.95 µM;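 active means mean inhibition across replicates above the hit cutoff set in the primary screen, cut at about 8.5% in these data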;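 further: 0% = DMSO wells and 100% = marimastat wells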
An asterisk follows results filed as active; . = no result given.

SMILES | HGIII-sPLA2 inh | PLC-beta3 inh | ADAM10 inh | KLK7 zymogen act | ADAM17 inh | PLCg1 inh | ADAM10 counter | ADAM17 confirm
CC(=O)C1=C(C)N(Cc2ccc(Br)cc2)C(=S)NC1c1cccc(Cl)c1 (stereo unspecified) | -3 | 1 | 15 | 0 | 3 | 2 | . | .
Nc1nc(N(Cc2ccccc2)Cc2ccccc2)nc(C(F)(F)F)n1 | -8 | -4 | 17 | -1 | 9.1* | -3 | 9 | 8.9*
O=C(COC(=O)Cn1ccc(=O)[nH]c1=O)Nc1ccc(F)cc1 | 2 | 5 | 3 | 0 | -1 | 3 | . | .
CCCSc1ccc([C@@H]2[C@H]3C(=O)N(CC)C(=O)[C@H]3[C@]3(C(=O)OC)CCCN23)cc1 | -6 | -3 | 10 | 0 | 13* | -1 | 3 | 3
O=C(CCn1c2c(c3ccccc31)CCCC2)NNC(=O)c1ccc([N+](=O)[O-])cc1 | -32 | 0 | 16 | 0 | 11* | 4 | 17 | 9.9*
C[C@@H]1CCCCO[C@H](CN(C)S(=O)(=O)c2cccs2)[C@H](C)CN([C@@H](C)CO)C(=O)c2cc(NC(=O)NC3CCCCC3)ccc2O1 | -22 | 3 | 15 | 0 | 11* | 4 | 28* | 16*
Cc1nc(NCc2ccc3c(c2)OCO3)c2oc3ccccc3c2n1 | -4 | -3 | 7 | 1 | -3 | -3 | . | .
Cc1cccc(N(CC(=O)Nc2ccccc2-c2ccccc2)S(=O)(=O)c2ccccc2)c1C | -11 | 1 | 16 | 0 | 9.3* | 2 | 28* | 16*
O=C(OC12CCCN(C1)/C(=C/c1cccnc1)C2)c1ccco1 (stereo unspecified) | 5 | -3 | -10 | 0 | -4 | -2 | . | .
O=C(N[C@H]1C/C=C\C[C@@H](CC(=O)N(CCO)Cc2ccccc2)C(=O)N[C@H](Cc2c[nH]c3ccccc23)COC1=O)OCC1c2ccccc2-c2ccccc21 | -38 | 4 | 9 | 1 | 10* | 1 | 21* | 13*
O=C(Nc1nc(-c2ccccc2)cs1)C1COc2ccccc2O1 (stereo unspecified) | -10 | 6 | 12 | 0 | 14* | 9 | 44* | 14*
O=C(O)c1ccc(CSc2nnc(-c3ccc(Cl)cc3)o2)cc1 | -2 | -2 | 9 | 0 | -1 | -2 | . | .
COc1ccc(NS(=O)(=O)c2cc(NC(=O)CCSc3ccccc3)ccc2OC)cc1 | -30 | 6 | 14 | 0 | 10* | 1 | 42* | 22*
COc1ccc([C@H]2Cc3cccc(O)c3C(=O)O2)cc1O | -8 | -25 | -8 | -1 | -6 | -17 | . | .
COC(=O)c1ccc2[nH]c(C3(O)CCCCC3)c(C)c2c1 | -39 | -36 | 2 | 0 | 11* | -33 | -16 | 3
COCCNC(=S)N/N=C/c1ccc2c(c1)OCCO2 | 1 | -4 | -6 | 0 | -8 | 3 | . | .
C#CCN(C[C@H]1[C@H](OC(=O)Nc2cccs2)[C@H](OC(=O)Nc2cccs2)CN(C(=O)OC(C)C)N1C(=O)OC(C)C)S(=O)(=O)c1ccc(C)cc1 | -10 | 2 | 10 | 0 | 12* | 4 | 33* | 19*
COc1ccc(C(=O)NC(CCSC)C(=O)NCc2nnc3ccccn23)cc1 (stereo unspecified) | 3 | -4 | -3 | 0 | -3 | 0 | . | .
O=C(CSc1nc(=O)n2ccccc2n1)Nc1ccc2c(c1)OCO2 | 12 | 0 | -6 | -1 | -4 | 3 | . | .
CN(C)c1[nH]c(=O)c(C#N)c2c1CCN2Cc1ccccc1 | 1 | 1 | 4 | 0 | -2 | -1 | . | .
Cc1ccccc1OCCCn1c(CO)nc2ccccc21 | -1 | -3 | 4 | 0 | 2 | 3 | . | .
Cc1sc2nc(CN3CCOCC3)nc(NS(=O)(=O)c3ccccc3)c2c1C | -1 | -12 | 0 | 0 | -1 | -9 | . | .
COc1ccc(NC(=O)c2ccc3c(c2)NC(=O)CS3)cc1 | 3 | 1 | 4 | 2 | 9.5* | 9 | 9 | 6

Assay outcomes (PubChem)
